# Key:
# Test in all cases: SPOT peptide array binding signal intensity (averaged, normalized) (arbitrary units (background-subtracted, floor 0; scale differs between SH3 domains)); higher = stronger binding of the SH3 domain to the peptide
# [1] = molecular target: AgAbp1
# In short: (§1)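 Peptides were synthetic 15-mers on cellulose membranes, with every cysteine replaced by serine. They were incubated overnight at 4°C with GST-SH3 domains from four yeast species at 10 μg/ml in TBS-based blocking buffer. Binding signal, the replicate-averaged normalized and background-subtracted spot intensity, is in arbitrary units that differ between domains.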
# [2] = molecular target: AgBbc1
# In short: as §1
# [3] = molecular target: AgBem1-D1
# In short: as §1
# [4] = molecular target: AgBzz1-D1
# In short: as §1
# [5] = molecular target: AgBzz1-D2
# In short: as §1
# [6] = molecular target: AgCyk3
# In short: as §1
# [7] = molecular target: AgFus1
# In short: as §1
# [8] = molecular target: AgHof1
# In short: as §1
# [9] = molecular target: AgHse1
# In short: as §1
# [10] = molecular target: AgLsb1
# In short: as §1
# [11] = molecular target: AgLsb4
# In short: as §1
# [12] = molecular target: AgMyo5
# In short: as §1
# [13] = molecular target: AgNbp2
# In short: as §1
# [14] = molecular target: AgRvs167
# In short: as §1
# [15] = molecular target: AgSho1
# In short: as §1
# [16] = molecular target: AgSla1-D1-D2
# In short: as §1
# [17] = molecular target: AgSla1-D3
# In short: as §1
# [18] = molecular target: CaAbp1-D1
# In short: as §1
# [19] = molecular target: CaAbp1-D2
# In short: as §1
# [20] = molecular target: CaBbc1
# In short: as §1
# [21] = molecular target: CaBem1-D1
# In short: as §1
# [22] = molecular target: CaBzz1-D1
# In short: as §1
# [23] = molecular target: CaBzz1-D2
# In short: as §1
# [24] = molecular target: CaCyk3
# In short: as §1
# [25] = molecular target: CaFus1
# In short: as §1
# [26] = molecular target: CaHof1
# In short: as §1
# [27] = molecular target: CaHse1
# In short: as §1
# [28] = molecular target: CaLsb1
# In short: as §1
# [29] = molecular target: CaLsb4
# In short: as §1
# [30] = molecular target: CaMyo5
# In short: as §1
binder,measurement,setting,value
NNFYRPLLRSVLVLL,SPOT peptide array binding signal intensity,[1],≤ 0
same,SPOT peptide array binding signal intensity,[2],≤ 0
same,SPOT peptide array binding signal intensity,[3],8
same,SPOT peptide array binding signal intensity,[4],13
same,SPOT peptide array binding signal intensity,[5],18
same,SPOT peptide array binding signal intensity,[6],≤ 0
same,SPOT peptide array binding signal intensity,[7],246
same,SPOT peptide array binding signal intensity,[8],≤ 0
same,SPOT peptide array binding signal intensity,[9],722
same,SPOT peptide array binding signal intensity,[10],0.5
same,SPOT peptide array binding signal intensity,[11],10.5
same,SPOT peptide array binding signal intensity,[12],≤ 0
same,SPOT peptide array binding signal intensity,[13],6.5
same,SPOT peptide array binding signal intensity,[14],1
same,SPOT peptide array binding signal intensity,[15],14.5
same,SPOT peptide array binding signal intensity,[16],1
same,SPOT peptide array binding signal intensity,[17],2
same,SPOT peptide array binding signal intensity,[18],≤ 0
same,SPOT peptide array binding signal intensity,[19],≤ 0
same,SPOT peptide array binding signal intensity,[20],≤ 0
same,SPOT peptide array binding signal intensity,[21],≤ 0
same,SPOT peptide array binding signal intensity,[22],≤ 0
same,SPOT peptide array binding signal intensity,[23],1
same,SPOT peptide array binding signal intensity,[24],≤ 0
same,SPOT peptide array binding signal intensity,[25],2730
same,SPOT peptide array binding signal intensity,[26],0.75
same,SPOT peptide array binding signal intensity,[27],21.8
same,SPOT peptide array binding signal intensity,[28],≤ 0
same,SPOT peptide array binding signal intensity,[29],≤ 0
same,SPOT peptide array binding signal intensity,[30],≤ 0
